Only some compounds are listed: those with a hit (about 7.6% of all), similar ones and a draw of the others.
KB-3-1 cytotox – kills parental KB-3-1 adenocarcinoma cells; KB-3-1 viability, CellTiter-Glo ATP luminescence, 72 h; Potency, µM (series often up to 46.1 µM), actives largely listed as cytotoxic; 1.4% of 400,000 active; AID 1347075; note: potency is the fitted concentration of half-maximal effect; % is set by controls: 0 for no effect and ±100 for the full control effect; nearly all actives have a fitted effect of over 60% in size
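Parental KB-3-1 adenocarcinoma cells in phenol-red-free DMEM with 10% FBS were pin-treated with compounds at several concentrations, incubated 72 h at 37 °C, and viability read by CellTiter-Glo luminescence; concentration-effect curves were fitted after normalization.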
KB-V1 MDR tox – kills drug-selected multidrug resistant KB-V1 cells. KB-V1 MDR cells viability, CellTiter-Glo, 72 h. Potency, µM (top dose mostly 46.1 µM), hits mostly cytotoxic. 3.4% of 400,000 active; note: potency is the fitted concentration of half-maximal effect; % is set by controls: 0 for no effect and ±100 for the full control effect; nearly all actives have a fitted effect of over 60% in size
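Following 72 h at 37 degrees C with compound, KB-V1 cell viability was read by CellTiter-Glo luminescence, medium being phenol-red-free DMEM plus 10% FBS; concentration-response parameters came from normalized, curve-fitted qHTS data.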
KCNH2 3.1 inh – inhibitors of human KCNH2 3.1 potassium channel isoform | 0.95% of 340,000 active | U2OS KCNH2 3.1, thallium flux FluxOr; hits give low values | activity change, % (tested at about 1.8 µM);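 active = maximum activity change below -70%; inconclusive = maximum activity change from -70% to -50%; inactive = maximum activity change above -50%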;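 note: thallium influx rate constant from kinetic fluorescence after stimulation buffer; % is set by controls: 0 for no effect and ±100 for the full control effect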
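U2OS cells transduced with KCNH2 3.1 mutant virus (1.77 x 10^8 /mL, 4 h), plated overnight at 37 C, loaded 45 min with FluxOr dye plus Red40 quencher. Thallium flux rate constant from kinetic reads after stimulation buffer, normalised to controls.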
SW480 rereplic – DNA re-replication induction in SW480 cells; AID 624297; Potency, µM (highest dose often 46.1 µM), inactives show at the top dose re-replication activation, usual class: activators; SW480 DNA re-replication, Hoechst DNA content imaging, 48 h; 1.8% of 340,000 active; note: potency is the fitted concentration of half-maximal effect; % of control where 0% means no effect; nearly all actives have a fitted effect of over 55% in size
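Readout is total intensity of Hoechst-stained nuclei, excited at 405 nm and collected at 500-530 nm. Compound treatment lasted 48 hr at 37 C in 5% CO2 before staining.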
KCNH2 WT inh – blocks the wildtype human KCNH2 potassium channel. Q12809. U2OS, BacMam KCNH2, thallium flux FluxOr; hits give low values. activity change, % at 1.84 µM. 0.37% of 340,000 active. AID 720551;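 active = maximum activity change below -70%; inconclusive = maximum activity change between -70% and -50%; inactive = maximum activity change above -50%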; note: % is set by controls: 0 for no effect and ±100 for the full control effect
Target sequence (Q12809 whole entry, looked up): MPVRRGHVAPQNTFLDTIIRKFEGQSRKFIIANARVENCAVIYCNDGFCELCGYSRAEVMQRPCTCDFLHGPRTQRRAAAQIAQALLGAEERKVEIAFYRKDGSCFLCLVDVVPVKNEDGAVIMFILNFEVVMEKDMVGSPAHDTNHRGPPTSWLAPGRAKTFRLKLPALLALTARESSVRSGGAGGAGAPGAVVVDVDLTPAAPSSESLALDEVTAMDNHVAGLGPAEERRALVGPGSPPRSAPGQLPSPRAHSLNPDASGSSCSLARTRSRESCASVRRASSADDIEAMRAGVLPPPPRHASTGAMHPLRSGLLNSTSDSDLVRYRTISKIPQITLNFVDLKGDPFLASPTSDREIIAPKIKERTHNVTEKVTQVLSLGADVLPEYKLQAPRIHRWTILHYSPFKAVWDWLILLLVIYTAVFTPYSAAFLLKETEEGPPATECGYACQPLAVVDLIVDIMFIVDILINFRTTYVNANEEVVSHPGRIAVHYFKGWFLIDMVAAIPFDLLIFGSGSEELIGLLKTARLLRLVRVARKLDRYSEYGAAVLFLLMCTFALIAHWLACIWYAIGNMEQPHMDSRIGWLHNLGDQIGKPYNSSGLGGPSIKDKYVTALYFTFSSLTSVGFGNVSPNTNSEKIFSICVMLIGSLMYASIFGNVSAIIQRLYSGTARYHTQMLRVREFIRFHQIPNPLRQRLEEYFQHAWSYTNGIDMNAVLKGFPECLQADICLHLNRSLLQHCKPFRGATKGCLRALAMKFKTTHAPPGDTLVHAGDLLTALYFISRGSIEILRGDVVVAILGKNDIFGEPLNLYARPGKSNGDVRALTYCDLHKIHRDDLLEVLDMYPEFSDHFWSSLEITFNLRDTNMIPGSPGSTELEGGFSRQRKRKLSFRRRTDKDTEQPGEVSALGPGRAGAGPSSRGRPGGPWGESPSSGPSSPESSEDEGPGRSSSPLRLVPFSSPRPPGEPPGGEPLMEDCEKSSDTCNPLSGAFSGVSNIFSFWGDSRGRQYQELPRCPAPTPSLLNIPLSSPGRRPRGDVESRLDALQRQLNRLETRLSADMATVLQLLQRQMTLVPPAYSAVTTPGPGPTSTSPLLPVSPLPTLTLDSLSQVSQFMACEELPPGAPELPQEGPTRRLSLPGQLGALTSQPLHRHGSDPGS
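U2OS cells were transduced with wild-type KCNH2 virus (2.03 x 10^8 / mL) for 4 h at room temperature, then cultured overnight at 37 C. Thallium flux was read with FluxOr dye. Rate constants were normalized to DMSO controls.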
MCF10A rereplic – inducers of DNA re-replication in MCF 10A breast cells | Potency, µM (series often up to 46.1 µM), for the others: at the highest dose activity, positive = re-replication, most hits filed as activators | MCF 10A DNA re-replication, Hoechst nuclear intensity, 48 h | 2.9% of 350,000 active; note: potency is the fitted concentration of half-maximal effect; % of control where 0% means no effect; nearly all actives have a fitted effect of over 50% in size
* marks the source's active call; other numbers are inactive results; i = inactive; ? = inconclusive; . = no result shown; ! = not active in a repeat; [ ] = remark or other dose. Unless noted, calls come from the whole dose curve; as a rule, active = well fitted curve in the direction sought with a large enough effect; inconclusive = small, poorly fitted or top-dose-only effect, or another doubt; inactive = no such curve, though single readings can be large; an effect the other way counts as inactive or inconclusive.

SMILES	KB-3-1 cytotox	KB-V1 MDR tox	KCNH2 3.1 inh	SW480 rereplic	KCNH2 WT inh	MCF10A rereplic
CCOc1ccccc1C(=O)N[C@H](C(=O)OCC(=O)Nc1nnc(-c2ccccc2)o1)C(C)C	i	?	-4	21%	12	76%
COc1cc(NS(C)(=O)=O)ccc1Nc1c2ccccc2nc2ccccc12	?	18µM*	9	0.15µM*	9	?
O=C(NCc1ccccc1Cl)C1CCN(S(=O)(=O)c2ccc(N3CCCC3=O)cc2)CC1	i	i	5	?	-13	11%
COc1ccc(NC(=O)c2cccc(S(=O)(=O)N3CCc4ccccc43)c2)c(OC)c1	i	i	9	.	-89*	.
Cc1ccc2nc(-c3cccc(NS(C)(=O)=O)c3)cc(-c3ccccc3)c2c1	?	18µM*	1	?	6	?
C=C1[C@@H](O)[C@H](Cc2ccccc2)N(Cc2ccccc2Br)S1(=O)=O	?	?	12	-1%[9.22 µM]	2	21µM*
COc1ccc(C(=O)c2no[n+]([O-])c2C(=O)c2ccc(OC)cc2)cc1	?	?	5	?	8	9.2µM*
COc1cccc(N(C(=O)c2cccs2)c2nc3ccccc3s2)c1	i	i	-7	1%	3	?
COc1ccc(C2=Nn3c(nnc3-c3ccccc3OC)SC2)cc1OC	0.013µM*	1.2µM*!	-1	0.37µM*	-2	0.37µM*
CC(=O)N(Cc1ccc(Br)cc1)c1ccccc1C(=O)O	i	i	0	2.6µM*	-16	-2%
COc1ccc(OC)c(NC(=O)CC(=O)Nc2ccc3nc4n(c(=O)c3c2)CCCCC4)c1	i	i	.	.	.	.
Cc1ccc(-c2csc3nnc(SCC(=O)Nc4cccc(C)n4)n23)cc1	i	7.3µM*	-1	-2%	-1	3%
O=C(Nc1ccc(N2CCN(c3ccc(C(F)(F)F)cn3)CC2)nc1)c1cccs1	i	i	-4	?	3	-35%
Cc1c(C(=O)Nc2cccc([N+](=O)[O-])c2)csc1-c1ccccc1	i	8.2µM*	-10	3%	-9	?
COC(=O)C1CC(O)CN1C(=O)NC1CCCCC1 (stereo unspecified)	i	i	15	-4%	12	-6%
O=C(c1ccccc1NS(=O)(=O)c1ccc([N+](=O)[O-])cc1[N+](=O)[O-])N1O[C@@H]2C=C[C@H]1C2	i	i	-3	?	-4	?
COc1cccc(-c2onc3ccc(C4(C)OCCO4)cc23)c1	i	i	6	16%	-12	18µM*
Cc1ccc2nc(SCC(=O)c3c(C)[nH]c4ccccc34)[nH]c2c1	i	?	-18	9%	-1	13µM*
O=C(Nc1nc(-c2ccccc2)cs1)c1cccc([N+](=O)[O-])c1	i	23µM*	-15	-2%	6	?
O=c1c2ccccc2oc2ccc(NCCCN3CCOCC3)cc12	i	?	-3	2%	18	-14%
C=CCNC(=O)c1onc(CCl)c1C(=O)OC	?	?	.	?	.	18µM*
COc1ccc([N+](=O)[O-])cc1NC(=O)COC(C)=O	i	?	-123*	-22%	-25	?
COc1cc(/C=N/NC(=S)Nc2cccc(Cl)c2C)ccc1OCC(=O)N1CC(C)OC(C)C1 (stereo unspecified)	i	4.6µM*	8	3%	4	2%
C(=N\c1nc2ccccc2n1Cc1ccccc1)/c1cccs1	i	?	-1	22%	0	-6%
O=C(COc1ccc(S(=O)(=O)NC2CCCCC2)cc1Cl)NCc1ccc2c(c1)OCO2	i	?	-6	25%	-5	10%
SMILES	KB-3-1 cytotox	KB-V1 MDR tox	KCNH2 3.1 inh	SW480 rereplic	KCNH2 WT inh	MCF10A rereplic
Cn1c(/N=C/c2ccc3c(c2)OCO3)nc2ccccc21	i	i	8	-2%	22	-3%
COC(=O)c1ccc(CSc2nnc(Nc3ccccc3OC)s2)o1	i	i	-2	17%	3	9.2µM*
COC(=O)c1cc2occc2n1Cc1nc(-c2cccc(Br)c2)oc1C	i	?	.	.	.	.
Fc1ccc(Nc2nc(NCc3ccco3)c3ccccc3n2)cc1	?	18µM*	-92*	?	-13	?
CCn1c(Cn2nnc(-c3ccccc3)n2)nnc1SCC(=O)N1CCOCC1	i	i	8	-11%	8	?
Cn1nnnc1SCC(=O)Nc1ccc(Cl)c(S(=O)(=O)N2CCOCC2)c1	i	i	8	-20%	4	3%
COc1ccc(-n2c(=O)c3sc4ccccc4c3n(CC(=O)NC3CCCCC3)c2=O)cc1	i	i	.	.	.	.
Cc1cccc(Nc2nnc(SCC(=O)c3ccc(Br)s3)s2)c1C	i	i	-4	2%	0	?
O=C1C=C(c2ccc3ccccc3c2)C[C@@H](c2ccc(F)cc2)C1	?	i	-86*	?	-7	?
CCn1c(C(=O)NCCCc2ccccc2)cc2sccc21	i	?	?	0%	-1	14%
OC(CCc1cccc(Cl)c1)c1cccs1 (stereo unspecified)	i	?	-2	-10%	21	-2%
COc1ccc(CC(=O)NCC(=O)Nc2ccccc2Br)cc1	i	i	-3	?	-8	14%
Cc1oc(-c2cccc(Cl)c2)nc1CN1CCCC(C(=O)NCCCN2CCOCC2)C1 (stereo unspecified)	i	13µM*	9	12%	-5	?
Fc1ccc2[nH]c3c(N4CCc5ccccc5C4)ncnc3c2c1	?	6.5µM*	2	-14%	1	?
CC(C)(Oc1ccc(Cl)cc1)C(=O)N(Cc1ccccc1)c1ccccn1	i	15µM*	-17	?	1	8%

Bioassay records: PubChem, National Center for Advancing Translational Sciences (NCATS)
